# PubChem BioAssay AID1508619 (National Center for Advancing Translational Sciences (NCATS), 2020)
# Records with an inconclusive call do not appear. Where a call stands in place of a potency, no number is given. The source made the active and inactive calls. The call rests on the fitted dose curve; in most records, active means well fitted inhibition curve with a large enough effect; inconclusive means small, poorly fitted or top-dose-only effect; inactive means no such curve, though single readings can be large or run the other way.
# Assay: Counterscreen qHTS for Identification of Calcium Integrin Binding Protein 1 (CIB1) Competitor
# Conditions: series mostly up to 114 µM
# Method in brief: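 Counterscreen FP assay: CIB1-GST 1 uM in 5 mM HEPES pH 7.4, 125 mM NaCl, 5 mM CaCl2, 0.01% Tween20, with compounds up to 114 uM for 15 min, then 100 nM FITC-labelled scrambled peptide, 15 min, polarization read ex 480/em 540.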
# Potency means the concentration at half of the fitted maximal effect.
row,SMILES,Potency
1,Nc1ccc(CNc2ccc([S+](=O)([O-])Nc3nccs3)cc2)c(O)c1,50.1 µM (active)
2,CO[C@@]12[C@H](COC(N)=O)C3=C(C(=O)C(C)=C(N)C3=O)N1C[C@@H]1N[C@@H]12,inactive
3,Cc1ccc2nc3sc(C(=O)NCc4ccco4)cc3cc2c1,inactive
4,O=C1CCCC2=C1C(c1[nH]ncc1Cl)N=C(Nc1nc3ccccc3o1)N2 (stereo not drawn),inactive
5,Cc1nc(C(=O)NCC(=O)O)c(O)c2ccc(Oc3ccccc3)cc12,inactive
6,Cc1ccc([S+](=O)([O-])Nc2nn3c(=O)c4ccccc4nc3s2)cc1C,inactive
7,Cc1cc2nc3ccc(=[N+](C)C)cc-3sc2cc1N,44.7 µM (active)
8,Cc1cc(NS(=O)(=O)c2ccc(NC(=O)Cc3ccc(F)c(Cl)c3)cc2)no1,inactive
9,O=C1CCCC2=C1C(c1cccnc1Br)N=C(Nc1nc3ccccc3o1)N2 (stereo not drawn),inactive
10,O=c1[nH]sc2cc(Cl)ccc12,inactive
11,NC(=O)c1ncn([C@@H]2O[C@H](CO)[C@@H](O)[C@H]2O)c1O,inactive
12,O=C(NNC(=O)c1nc2ccccc2[nH]1)OCc1ccccc1,inactive
13,C=C(CC)C(=O)c1ccc(OCC(=O)O)c(Cl)c1Cl,inactive
14,CC(C)(O)CCc1ccc(OCc2cc(-c3cccc(OC(F)F)c3)c3ncccc3c2)cc1,inactive
15,NC[C@H](O)c1ccc(O)c(O)c1,inactive
16,O=[S+]([O-])(NCc1nccs1)c1ccc(Nc2nc(-c3ccccc3)cs2)cc1,50.1 µM (active)
17,O=Cc1c(-c2ccccc2)no[n+]1[O-],inactive
18,N#Cc1cnc(NS(=O)(=O)c2ccc(NC(=O)Cc3ccc(F)c(Cl)c3)cc2)s1,inactive
